Measurements published in PubChem BioAssay AID1159580 (chemical genetic matrix, 2015).
The whole screen tested about 5,500 compounds, of which about 2,000 (36%) were called active. Inconclusive results (about 18%) are left out. Cut-off read from the data, not from the text of the source: active = normalized growth mostly below about 0.91 (no sharp cut-off); inconclusive = no clear call, values can overlap the other calls; inactive = mostly above about 0.92. Some of the results follow.

Test: chemical genetic growth profiling, strain panel (AID 1159580);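 note: tested at 20 µM; growth read once vehicle control cultures reached saturation at 30 °C; 1 = growth at the plate median or of vehicle wells; lower values mean less growth of the strain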
Settings: growth OD

Measured: normalized growth

CC(=O)NC1SCCC1=O (stereo not drawn)
inactive: S. cerevisiae deletion strains, locus YAL021C, strain ccr4, stronger effect = lower value 1.01 | S. cerevisiae deletion strains, locus YAL026C, strain drs2, stronger effect = lower value 0.983 | S. cerevisiae deletion strains, locus YAL030W, strain snc1, stronger effect = lower value 0.975 | S. cerevisiae deletion strains, locus YBL061C, strain skt5, stronger effect = lower value 0.985 | S. cerevisiae deletion strains, locus YBR009C, strain hhf1, stronger effect = lower value 0.971 | S. cerevisiae deletion strains, locus YBR021W, strain FUR4, stronger effect = lower value 1.02 | S. cerevisiae deletion strains, locus YBR023C, strain chs3, stronger effect = lower value 0.977 | S. cerevisiae deletion strains, locus YBR171W, strain sec66, stronger effect = lower value 0.998 | S. cerevisiae deletion strains, locus YBR229C, strain ROT2, stronger effect = lower value 1.01 | S. cerevisiae deletion strains, locus YBR231C, strain swc5, stronger effect = lower value 0.996 | S. cerevisiae deletion strains, locus YBR279W, strain paf1, stronger effect = lower value 0.99 | S. cerevisiae deletion strains, locus YCL011C, strain gbp2, stronger effect = lower value 0.974 | S. cerevisiae deletion strains, locus YCL016C, strain dcc1, stronger effect = lower value 0.99 | S. cerevisiae deletion strains, locus YCL029C, strain bik1, stronger effect = lower value 1.02 | S. cerevisiae deletion strains, locus YCL061C, strain MRC1, stronger effect = lower value 1 | S. cerevisiae deletion strains, locus YCL069W, strain vba3, stronger effect = lower value 0.981 | S. cerevisiae deletion strains, locus YCR088W, strain abp1, stronger effect = lower value 0.984 | S. cerevisiae deletion strains, locus YDL005C, strain med2, stronger effect = lower value 1.01 | S. cerevisiae deletion strains, locus YDL035C, strain GPR1, stronger effect = lower value 1.03 | S. cerevisiae deletion strains, locus YDL040C, strain nat1, stronger effect = lower value 0.992 | S. cerevisiae deletion strains, locus YDL074C, strain BRE1, stronger effect = lower value 0.994 | S. cerevisiae deletion strains, locus YDL101C, strain DUN1, stronger effect = lower value 1.01 | S. cerevisiae deletion strains, locus YDL134C, strain PPH21, stronger effect = lower value 1.03 | S. cerevisiae deletion strains, locus YDL185W, strain tfp1, stronger effect = lower value 1.01 | S. cerevisiae deletion strains, locus YDL192W, strain arf1, stronger effect = lower value 1.01 | S. cerevisiae deletion strains, locus YDR001C, strain nth1, stronger effect = lower value 0.986 | S. cerevisiae deletion strains, locus YDR069C, strain doa4, stronger effect = lower value 0.977 | S. cerevisiae deletion strains, locus YDR101C, strain arx1, stronger effect = lower value 0.982 | S. cerevisiae deletion strains, locus YDR137W, strain rgp1, stronger effect = lower value 1.01 | S. cerevisiae deletion strains, locus YDR159W, strain sac3, stronger effect = lower value 0.945 | S. cerevisiae deletion strains, locus YDR162C, strain NBP2, stronger effect = lower value 1.02 | S. cerevisiae deletion strains, locus YDR195W, strain ref2 0.97 | S. cerevisiae deletion strains, locus YDR297W, strain sur2, stronger effect = lower value 0.985 | S. cerevisiae deletion strains, locus YDR318W, strain mcm21, stronger effect = lower value 1.02 | S. cerevisiae deletion strains, locus YDR334W, strain swr1, stronger effect = lower value 0.982 | S. cerevisiae deletion strains, locus YDR335W, strain msn5, stronger effect = lower value 0.99 | S. cerevisiae deletion strains, locus YDR388W, stronger effect = lower value 1.02 | S. cerevisiae deletion strains, locus YDR392W, strain spt3, stronger effect = lower value 0.889 | S. cerevisiae deletion strains, locus YDR502C, strain sam2, stronger effect = lower value 0.999 | S. cerevisiae deletion strains, locus YEL003W, strain gim4, stronger effect = lower value 0.976 | S. cerevisiae deletion strains, locus YEL037C, strain rad23, stronger effect = lower value 0.975 | S. cerevisiae deletion strains, locus YEL061C, strain CIN8 (second series), stronger effect = lower value 0.981 | S. cerevisiae deletion strains, locus YEL061C, strain CIN8, stronger effect = lower value 1 | S. cerevisiae deletion strains, locus YER015W, strain faa2, stronger effect = lower value 1.01 | S. cerevisiae deletion strains, locus YER016W, strain bim1, stronger effect = lower value 0.982 | S. cerevisiae deletion strains, locus YER110C, stronger effect = lower value 1.02 | S. cerevisiae deletion strains, locus YER111C, strain swi4, stronger effect = lower value 0.977 | S. cerevisiae deletion strains, locus YER155C, strain BEM2 (second series), stronger effect = lower value 0.958 | S. cerevisiae deletion strains, locus YER155C, strain BEM2, stronger effect = lower value 1.01 | S. cerevisiae deletion strains, locus YER167W, strain BCK2, stronger effect = lower value 1.02 | S. cerevisiae deletion strains, locus YFR010W, strain ubp6, stronger effect = lower value 0.983 | S. cerevisiae deletion strains, locus YGL078C, strain dbp3, stronger effect = lower value 1 | S. cerevisiae deletion strains, locus YGL086W, strain mad1, stronger effect = lower value 0.999 | S. cerevisiae deletion strains, locus YGL167C, strain pmr1, stronger effect = lower value 0.977 | S. cerevisiae deletion strains, locus YGL173C, strain kem1, stronger effect = lower value 0.974 | S. cerevisiae deletion strains, locus YGL227W, strain vid30, stronger effect = lower value 0.986 | S. cerevisiae deletion strains, locus YGL240W, strain doc1, stronger effect = lower value 0.988 | S. cerevisiae deletion strains, locus YGL248W, strain PDE1, stronger effect = lower value 0.999 | S. cerevisiae deletion strains, locus YGL253W, strain hxk2, stronger effect = lower value 0.989 | S. cerevisiae deletion strains, locus YGR135W, strain pre9, stronger effect = lower value 1.05 | S. cerevisiae deletion strains, locus YGR252W, strain gcn5, stronger effect = lower value 1 | S. cerevisiae deletion strains, locus YHR013C, strain ard1, stronger effect = lower value 0.943 | S. cerevisiae deletion strains, locus YHR027C, strain rpn1, stronger effect = lower value 1 | S. cerevisiae deletion strains, locus YHR030C, strain SLT2, stronger effect = lower value 1 | S. cerevisiae deletion strains, locus YHR079C, strain IRE1 (second series), stronger effect = lower value 1 | S. cerevisiae deletion strains, locus YHR094C, strain hxt1, stronger effect = lower value 1.02 | S. cerevisiae deletion strains, locus YHR129C, strain ARP1, stronger effect = lower value 1.01 | S. cerevisiae deletion strains, locus YHR142W, strain chs7, stronger effect = lower value 1.02 | S. cerevisiae deletion strains, locus YHR200W, strain rpn10, stronger effect = lower value 1.02 | S. cerevisiae deletion strains, locus YIL066C, strain RNR3, stronger effect = lower value 0.998 | S. cerevisiae deletion strains, locus YIL073C, strain SPO22, stronger effect = lower value 1.04 | S. cerevisiae deletion strains, locus YIL125W, strain kgd1, stronger effect = lower value 1.01 | S. cerevisiae deletion strains, locus YIR030C, strain dcg1, stronger effect = lower value 1.01 | S. cerevisiae deletion strains, locus YJL092W, strain hpr5, stronger effect = lower value 0.995 | S. cerevisiae deletion strains, locus YJL095W, strain BCK1 (second series), stronger effect = lower value 1 | S. cerevisiae deletion strains, locus YJL095W, strain BCK1, stronger effect = lower value 0.994 | S. cerevisiae deletion strains, locus YJL115W, strain asf1, stronger effect = lower value 0.979 | S. cerevisiae deletion strains, locus YJL129C, strain trk1, stronger effect = lower value 1 | S. cerevisiae deletion strains, locus YJL134W, strain LCB3, stronger effect = lower value 1.01 | S. cerevisiae deletion strains, locus YJL154C, strain vps35, stronger effect = lower value 0.975 | S. cerevisiae deletion strains, locus YJL164C, strain tpk1, stronger effect = lower value 1.01 | S. cerevisiae deletion strains, locus YJL166W, strain qcr8, stronger effect = lower value 0.995 | S. cerevisiae deletion strains, locus YJL168C, strain set2, stronger effect = lower value 1.02 | S. cerevisiae deletion strains, locus YJL187C, strain SWE1 (second series), stronger effect = lower value 0.989 | S. cerevisiae deletion strains, locus YJL187C, strain SWE1, stronger effect = lower value 0.992 | S. cerevisiae deletion strains, locus YJR043C, strain POL32, stronger effect = lower value 1 | S. cerevisiae deletion strains, locus YKL009W, strain mrt4, stronger effect = lower value 0.999 | S. cerevisiae deletion strains, locus YKL068W, stronger effect = lower value 1 | S. cerevisiae deletion strains, locus YKL085W, strain MDH1 (second series), stronger effect = lower value 1.01 | S. cerevisiae deletion strains, locus YKL085W, strain MDH1, stronger effect = lower value 1.01 | S. cerevisiae deletion strains, locus YKL160W, strain elf1, stronger effect = lower value 1.04 | S. cerevisiae deletion strains, locus YKL190W, strain CNB1, stronger effect = lower value 0.998 | S. cerevisiae deletion strains, locus YKR001C, strain vps1, stronger effect = lower value 1.01 | S. cerevisiae deletion strains, locus YKR026C, strain gcn3, stronger effect = lower value 0.977 | S. cerevisiae deletion strains, locus YKR091W, strain srl3, stronger effect = lower value 0.99 | S. cerevisiae deletion strains, locus YLL001W, strain dnm1, stronger effect = lower value 1.02 | S. cerevisiae deletion strains, locus YLL026W, stronger effect = lower value 1 | S. cerevisiae deletion strains, locus YLL041C, strain sdh2, stronger effect = lower value 0.997 | S. cerevisiae deletion strains, locus YLR027C, strain aat2, stronger effect = lower value 1 | S. cerevisiae deletion strains, locus YLR039C, strain RIC1, stronger effect = lower value 1.01 | S. cerevisiae deletion strains, locus YLR058C, strain SHM2, stronger effect = lower value 1.01 | S. cerevisiae deletion strains, locus YLR102C, strain apc9, stronger effect = lower value 1.01 | S. cerevisiae deletion strains, locus YLR221C, strain rsa3, stronger effect = lower value 1.01 | S. cerevisiae deletion strains, locus YLR258W, strain gsy2, stronger effect = lower value 0.985 | S. cerevisiae deletion strains, locus YLR262C, strain YPT6 (second series), stronger effect = lower value 0.99 | S. cerevisiae deletion strains, locus YLR262C, strain YPT6, stronger effect = lower value 1 | S. cerevisiae deletion strains, locus YLR268W, strain sec22, stronger effect = lower value 1 | S. cerevisiae deletion strains, locus YLR320W, strain mms22, stronger effect = lower value 0.999 | S. cerevisiae deletion strains, locus YLR330W, strain CHS5, stronger effect = lower value 1.01 | S. cerevisiae deletion strains, locus YLR342W, strain FKS1 (second series), stronger effect = lower value 1.07 | S. cerevisiae deletion strains, locus YLR342W, strain FKS1, stronger effect = lower value 0.979 | S. cerevisiae deletion strains, locus YLR357W, strain rsc2, stronger effect = lower value 0.991 | S. cerevisiae deletion strains, locus YLR370C, strain arc18, stronger effect = lower value 0.992 | S. cerevisiae deletion strains, locus YLR371W, strain rom2, stronger effect = lower value 1.01 | S. cerevisiae deletion strains, locus YLR384C, strain iki3, stronger effect = lower value 0.979 | S. cerevisiae deletion strains, locus YLR418C, strain cdc73, stronger effect = lower value 1.02 | S. cerevisiae deletion strains, locus YML016C, strain PPZ1, stronger effect = lower value 0.998 | S. cerevisiae deletion strains, locus YML032C, strain rad52, stronger effect = lower value 0.995 | S. cerevisiae deletion strains, locus YML120C, strain ndi1, stronger effect = lower value 0.985 | S. cerevisiae deletion strains, locus YML124C, strain tub3, stronger effect = lower value 1.01 | S. cerevisiae deletion strains, locus YMR058W, strain fet3, stronger effect = lower value 0.989 | S. cerevisiae deletion strains, locus YMR078C, strain ctf18, stronger effect = lower value 1.01 | S. cerevisiae deletion strains, locus YMR125W, strain sto1, stronger effect = lower value 0.959 | S. cerevisiae deletion strains, locus YMR129W, stronger effect = lower value 0.995 | S. cerevisiae deletion strains, locus YMR205C, strain PFK2, stronger effect = lower value 0.969 | S. cerevisiae deletion strains, locus YMR223W, strain ubp8, stronger effect = lower value 1.03 | S. cerevisiae deletion strains, locus YMR231W, strain pep5, stronger effect = lower value 0.976 | S. cerevisiae deletion strains, locus YMR307W, strain GAS1, stronger effect = lower value 0.996 | S. cerevisiae deletion strains, locus YNL067W, strain RPL9B, stronger effect = lower value 0.987 | S. cerevisiae deletion strains, locus YNL071W, strain lat1, stronger effect = lower value 0.984 | S. cerevisiae deletion strains, locus YNL209W, strain ssb2, stronger effect = lower value 0.979 | S. cerevisiae deletion strains, locus YNL233W, strain BNI4, stronger effect = lower value 0.984 | S. cerevisiae deletion strains, locus YNL248C, strain rpa49, stronger effect = lower value 1.01 | S. cerevisiae deletion strains, locus YNL250W, strain rad50, stronger effect = lower value 1.04 | S. cerevisiae deletion strains, locus YNL271C, strain bni1, stronger effect = lower value 1.01 | S. cerevisiae deletion strains, locus YNL298W, strain CLA4, stronger effect = lower value 1.01 | S. cerevisiae deletion strains, locus YNL307C, strain MCK1, stronger effect = lower value 1.02 | S. cerevisiae deletion strains, locus YNL322C, strain KRE1 (second series), stronger effect = lower value 0.989 | S. cerevisiae deletion strains, locus YNR049C, strain mso1, stronger effect = lower value 0.975 | S. cerevisiae deletion strains, locus YNR052C, strain pop2, stronger effect = lower value 1.01 | S. cerevisiae deletion strains, locus YOL006C, strain TOP1, stronger effect = lower value 0.961 | S. cerevisiae deletion strains, locus YOL012C, strain htz1 1.01 | S. cerevisiae deletion strains, locus YOL147C, strain pex11, stronger effect = lower value 1.01 | S. cerevisiae deletion strains, locus YOR001W, strain rrp6, stronger effect = lower value 1.01 | S. cerevisiae deletion strains, locus YOR061W, strain CKA2, stronger effect = lower value 1.01 | S. cerevisiae deletion strains, locus YOR069W, strain VPS5, stronger effect = lower value 1 | S. cerevisiae deletion strains, locus YOR070C, strain gyp1, stronger effect = lower value 0.986 | S. cerevisiae deletion strains, locus YOR080W, strain dia2, stronger effect = lower value 0.987 | S. cerevisiae deletion strains, locus YOR083W, strain WHI5, stronger effect = lower value 1.05 | S. cerevisiae deletion strains, locus YOR106W, strain vam3, stronger effect = lower value 1.01 | S. cerevisiae deletion strains, locus YOR136W, strain idh2, stronger effect = lower value 1 | S. cerevisiae deletion strains, locus YOR144C, strain elg1, stronger effect = lower value 1 | S. cerevisiae deletion strains, locus YOR184W, strain ser1, stronger effect = lower value 1.03 | S. cerevisiae deletion strains, locus YOR265W, strain rbl2, stronger effect = lower value 0.997 | S. cerevisiae deletion strains, locus YOR270C, strain vph1, stronger effect = lower value 0.973 | S. cerevisiae deletion strains, locus YOR290C, strain snf2, stronger effect = lower value 0.919 | S. cerevisiae deletion strains, locus YOR316C, strain cot1, stronger effect = lower value 1.01 | S. cerevisiae deletion strains, locus YPL051W, strain arl3, stronger effect = lower value 1.01 | S. cerevisiae deletion strains, locus YPL055C, strain LGE1, stronger effect = lower value 0.93 | S. cerevisiae deletion strains, locus YPL078C, strain atp4, stronger effect = lower value 1.01 | S. cerevisiae deletion strains, locus YPL106C, strain sse1, stronger effect = lower value 0.978 | S. cerevisiae deletion strains, locus YPL240C, strain hsp82, stronger effect = lower value 0.994 | S. cerevisiae deletion strains, locus YPR119W, strain clb2, stronger effect = lower value 1.01 | S. cerevisiae deletion strains, locus YPR141C, strain kar3, stronger effect = lower value 1 | S. cerevisiae deletion strains, locus YPR163C, strain tif3, stronger effect = lower value 1.02 | S. cerevisiae deletion strains, locus YPR167C, strain met16, stronger effect = lower value 1.01 | S. cerevisiae deletion strains, strain wtn01, stronger effect = lower value 1.01 | S. cerevisiae strains, strain wild type, stronger effect = lower value 1.01
